Source: PubChem (National Center for Advancing Translational Sciences (NCATS))
Sm TGR block: S. mansoni TGR enzyme inhibition; Q962Y6; purified TGR, DTNB reduction, TNB absorbance 405 nm; Potency, µM (titrated, usually from 114 µM), for inactives: at the top dose activity change, negative = inhibition, hits mostly inhibitors; 3% of 360,000 active; AID 485364; note: nearly all actives have a fitted effect of over 60% in size
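Kinetic colorimetric format: TGR-catalysed, NADPH-driven DTNB reduction monitored via TNB absorbance. Enzyme dispensed at 20 nM; compound exposure 15 min at room temperature before reaction start.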
HCV inh: inhibitors of hepatitis C virus infection | Huh7.5.1 HCVcc-Cre infection, luciferase reporter, 44 h | 3.4% of 340,000 active | AID 651820 | Potency, µM (top dose mostly 41.8 µM), without a hit: top-dose activity change, negative = inhibition, usual class: inhibitors
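Luciferase read-out (15 sec integration) after a 15 min room-temperature substrate step quantifies HCVcc-Cre infection. Cells, 1,000 per well, had compound added 4 h post-plating, then virus at ~0.5 moi, and were cultured 44 h.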
MARV entry inh: blocks Marburg virus binding to or entry into cells. Marburg virus pseudotyped entry inhibition, cell reporter. Potency, µM (highest dose often 37.8 µM), for inactives: at the top dose activity change, negative = inhibition, actives largely listed as inhibitors. 1.8% of 300,000 active. AID 540276; calls by dose curve; tested in HEK293 cells
FMDV inh: foot and mouth disease virus antiviral activity; FMDV antiviral cell-based qHTS; Potency, µM (highest dose often 57.9 µM), for the others: at the top dose activity change, negative = inhibition, usual class: inhibitors; 1.2% of 410,000 active; AID 1159524; calls by dose curve; tested in HEK293T cells; note: read-out not given here; nearly all actives have a fitted effect of over 45% in size
RE007 growth inh: less growth of the S. pombe RE007 Vpr strain | S. pombe RE007 Vpr strain, BacTiter-Glo ATP luminescence, 24 h | Potency, µM (top dose mostly 92.2 µM), without a hit: at the highest dose activity change, negative = less growth, usual class: inhibitors | 0.21% of 360,000 active | AID 651644; active = well fitted falling curve with a large enough effect; inconclusive = small, poorly fitted or top-dose-only effect; inactive = no such curve, though single readings can be large or run the other way; note: nearly all actives have a fitted effect of over 50% in size
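Fission yeast strain RE007, carrying one chromosomally integrated HIV-1 vpr copy, was seeded at OD 0.01 in PMG+AL medium with 23 nL pinned compound. After 24 h at 30 °C and 99% humidity, viability was read by BacTiter-Glo luminescence.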
Lassa entry inh: Lassa virus entry inhibition | Lassa virus pseudotype entry inhibition, cell reporter | Potency, µM (titrated, usually from 37.9 µM), inactives show top-dose activity change, negative = inhibition, actives largely listed as inhibitors | 1.2% of 300,000 active | AID 540256; calls by dose curve; tested in HEK293 cells; note: nearly all actives have a fitted effect of over 50% in size
Active calls of the source: *; [ ] = another dose, or the depositor's remark. Rows were chosen to be rich in hits. Some 7.2% of all compounds tested hit in one or more screens of this group. Unless noted, calls come from the whole dose curve; as a rule, active = well fitted curve in the direction sought with a large enough effect; inconclusive = small, poorly fitted or top-dose-only effect, or another doubt; inactive = no such curve, though single readings can be large; an effect the other way counts as inactive or inconclusive. % is set by controls: 0 for no effect and ±100 for the full control effect; potency is the fitted concentration of half-maximal effect.

For CCOC(=O)c1ccc(-n2c(N)c(C(=O)OC)c3nc4ccccc4nc32)cc1 the results were Sm TGR block 3%, FMDV inh -21% and Lassa entry inh -27%[46.1 µM].
Cc1cccc(-c2nc(CN3CCCC(C(=O)NC4CCC(C)CC4)C3)c(C)o2)c1 (stereo unspecified) was read as Sm TGR block -7%, HCV inh -26%, MARV entry inh inconclusive, FMDV inh -22%, RE007 growth inh 12% and Lassa entry inh -18%.
For COCCN1CCN(C(=O)c2cnn(-c3nccc(-c4ccco4)n3)c2C(C)C)CC1 the results were FMDV inh 2%.
`Cc1oncc1C(=O)Nc1ccc(C(F)(F)F)cc1` gave Sm TGR block -1%, HCV inh 2%[8.37 µM], MARV entry inh 7.1µM*, FMDV inh 28%, RE007 growth inh -15% and Lassa entry inh inconclusive.
For COCCNC(=O)c1ccc2c(=O)n(CCOC)c(SCC(=O)c3c[nH]c4ccccc34)nc2c1 the results were Sm TGR block inconclusive, FMDV inh -7% and Lassa entry inh -13%[46.1 µM].
For CC1=C(C)CS(=O)N(S(=O)(=O)c2ccccc2)C1 (stereo unspecified) the results were Sm TGR block -6%, HCV inh 22%, MARV entry inh 13µM*, FMDV inh inconclusive, RE007 growth inh -8% and Lassa entry inh 10%.
For COc1ccc2cc(CO)c3cc(OC)c(OC)cc3c2c1 the results were HCV inh 13µM*, FMDV inh 0% and RE007 growth inh -21%.
Screening O=C1C(=C2CCCCC2)SC(=S)N1Cc1ccco1 returned Sm TGR block 20µM*, HCV inh 0%, MARV entry inh -29%, FMDV inh 0%, RE007 growth inh -18% and Lassa entry inh 0%.
COc1ccc(-n2nc(C(=O)NCC(=O)NCc3ccc(F)cc3)c3ccccc3c2=O)cc1OC was read as Sm TGR block 6%, HCV inh 13µM*, MARV entry inh inconclusive, FMDV inh inconclusive, RE007 growth inh 1% and Lassa entry inh inconclusive.
For O=C(O)CSc1cc(NS(=O)(=O)c2cccc([N+](=O)[O-])c2)c2ccccc2c1O the results were Sm TGR block 1.8µM*, HCV inh 11µM*, FMDV inh 10µM* and RE007 growth inh -14%.
Screening Nc1nccc(C#Cc2cncnc2Nc2ccc(OCc3cccc(F)c3)c(Cl)c2)n1 returned Lassa entry inh 18µM*.
For CCn1c(NCc2ccc(OC)c(OC)c2)nc2ccccc21 the results were Sm TGR block 0%, MARV entry inh inconclusive, FMDV inh -10% and Lassa entry inh -8%[46.1 µM].
COc1cccc(CN2C(=O)NC(C)(C3CCN(Cc4ccc(C)o4)CC3)C2=O)c1OC (stereo unspecified) was read as FMDV inh -17%.
`CC(=O)Nc1cccc(NC(=S)Nc2ccc(F)c(Cl)c2)c1` gave Sm TGR block 28µM*, HCV inh -13%, MARV entry inh -11%, FMDV inh 8%, RE007 growth inh 0% and Lassa entry inh -26%.
`Cc1oc(-c2ccccc2F)nc1CS(=O)(=O)CC(=O)N1CCN(c2ccc(Cl)cc2)CC1` gave Sm TGR block -17%, MARV entry inh -27%[46.1 µM], FMDV inh 16µM* and Lassa entry inh inconclusive.
For Cc1cc(-c2nn(-c3ccccc3F)cc2CN2CCC(O)CC2)c(C)s1 the results were Sm TGR block -12%, HCV inh -3%, FMDV inh -2% and RE007 growth inh -4%.
